# Screens deposited in PubChem BioAssay by National Center for Advancing Translational Sciences (NCATS).
# In the library only some 5.1% were active in any assay of this set; here they are far more common.
# KDM4E inh – JMJD2E (human) inhibition. actives 1.6% (n = 230,000). JMJD2E catalytic domain, FDH-coupled NADH fluorescence (FDH is formaldehyde dehydrogenase). AID 2147. Potency, µM (doses to about 57.1 µM), for the others: at the top dose activity change, negative = inhibition, actives largely listed as inhibitors; active = well fitted inhibition curve with a large enough effect, not every such curve was filed as active; inconclusive = small, poorly fitted or top-dose-only effect, or another doubt; inactive = no such curve, though single readings can be large or run the other way;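 note: potency is the fitted concentration of half-maximal effect; 0% = wells with enzyme and -100% = buffer wells without enzyme; nearly all actives have a fitted effect of over 50% in size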
# Target sequence (B2RXH2 1-337 limits assumed): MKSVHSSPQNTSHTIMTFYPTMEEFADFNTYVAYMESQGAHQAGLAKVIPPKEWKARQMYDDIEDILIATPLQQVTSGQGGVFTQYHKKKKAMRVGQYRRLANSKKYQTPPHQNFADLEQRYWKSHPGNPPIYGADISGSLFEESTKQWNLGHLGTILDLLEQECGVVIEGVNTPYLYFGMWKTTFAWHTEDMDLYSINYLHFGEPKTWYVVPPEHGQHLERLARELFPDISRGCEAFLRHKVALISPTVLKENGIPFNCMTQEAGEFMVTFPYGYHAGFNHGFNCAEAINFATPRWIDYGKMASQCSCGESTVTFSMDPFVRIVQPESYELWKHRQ
# Tau fibril ThT – inhibitors of human tau fibril formation, thioflavin T binding. AID 1460. actives 2.1% (n = 270,000). recombinant tau K18 P301L, heparin-induced fibrillization, ThT fluorescence. Potency, µM (top dose mostly 57.4 µM), without a hit: top-dose activity, negative = inhibition, usual class: inhibitors. P10636; note: potency is the fitted concentration of half-maximal effect; nearly all actives have a fitted effect of over 55% in size
# Target sequence (P10636 561-689 P618L limits assumed): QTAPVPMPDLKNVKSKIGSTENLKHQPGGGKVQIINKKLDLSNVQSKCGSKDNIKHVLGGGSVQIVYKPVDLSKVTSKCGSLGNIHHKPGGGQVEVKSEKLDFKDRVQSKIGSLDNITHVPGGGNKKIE
#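 Aggregation was driven by heparin (20 uM final) acting on recombinant tau […] bearing P301L in 100 mM sodium acetate pH 7; fibrils were detected with Thioflavin T.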
# PNC inhibitor – inhibitors of perinucleolar compartment assembly. PC3M PTB-GFP, PNC prevalence imaging, 16 h; hits give low values. actives 3.1% (n = 140,000). AID 2417. activity change (PNC), negative = inhibition, % at 10 µM;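 active = readout at or below -70, meaning at least 70% loss of cells showing the perinucleolar compartment, a nuclear body marking cancer cells; inconclusive = readout between -30 and a set limit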;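 note: plate controls were DMSO wells for no effect and camptothecin positive control wells for full effect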
#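 Compounds are pinned in duplicate onto adhered PC3M cells stably expressing GFP-tagged PTB and incubated 16 h at 37 C. Cells are then fixed, nuclei stained with Hoechst, and PNC-positive cells counted.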
# Tau fibril FP – blocks human tau fibril formation measured by polarization. P10636. K18 P301L tau heparin fibrillization, Alexa594 FP, 6 h. Potency, µM (top dose mostly 57.7 µM), for inactives: top-dose activity, negative = inhibition, hits mostly inhibitors. actives 0.39% (n = 280,000); note: potency is the fitted concentration of half-maximal effect; nearly all actives have a fitted effect of over 55% in size
#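 Steps: dispense K18 P301L tau (15 uM plus 0.24 uM Alexa 594 tracer, final) in pH 7 sodium acetate; add compound; add heparin (20 uM final); incubate 6 hr, 37 C; add ThT (30 uM final); after 1 hr ambient, read FP.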
# NPSR antag – antagonists of human neuropeptide S receptor cAMP signaling; Potency, µM (titrated, usually from 38.3 µM), inactives show at the highest dose activity change, negative = inhibition, hits mostly inhibitors; Q6W5P4; actives 1% (n = 220,000); CHO-NPSR cells, cAMP TR-FRET, antagonist mode; AID 1461; note: potency is the fitted concentration of half-maximal effect; nearly all actives have a fitted effect of over 50% in size
# Tau fluor cs – counter-screen for tau fibril formation inhibitors; tau K18 P301L (four-repeat tau fragment) Alexa594 fluorescence, heparin fibrillization; Potency, µM (series often up to 57.7 µM), inactives show at the highest dose activity change, negative = decrease; actives 0.93% (n = 280,000); AID 1463; note: potency is the fitted concentration of half-maximal effect; nearly all actives have a fitted effect of over 55% in size
#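 Human K18 P301L tau (15 uM unlabeled plus 0.24 uM Alexa 594-labeled, final) in 100 mM sodium acetate pH 7 was mixed with compound and 20 uM heparin and incubated 6 hr at 37 C.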
# * hit, by the source's call; u = inconclusive; x = not tested or not shown; [ ] = remark or other dose. Unless noted, calls come from the whole dose curve; as a rule, active = well fitted curve in the direction sought with a large enough effect; inconclusive = small, poorly fitted or top-dose-only effect, or another doubt; inactive = no such curve, though single readings can be large; an effect the other way counts as inactive or inconclusive. Unless noted, % is set by controls: 0 for no effect and ±100 for the full control effect.
SMILES,KDM4E inh,Tau fibril ThT,PNC inhibitor,Tau fibril FP,NPSR antag,Tau fluor cs
CC(C)C(=O)NC(=S)Nc1ccc(S(=O)(=O)Nc2ccccc2)cc1,-1%,4%,u,-4%,-18%,-12%
CC(=O)c1ccc(O)c(CSc2nncn2C)c1,u,4%,x,4%,-2%,8%
O=[N+]([O-])c1cc(/C=N\Nc2nc(-c3ccccc3)cs2)ccc1O,-8%,3.2µM*,x,u,-49%,10µM*[quencher]
Cc1ccc(S(=O)(=O)N/N=C/c2c[nH]c3ccccc23)cc1,2%,u,x,12%,7%,u
O=C(OCn1ncc(Cl)c(Cl)c1=O)c1ccccc1Cl,1%,14µM*,56,-20%,5µM*,-14%
O=C(CCCCCn1c(=O)[nH]c2ccccc2c1=O)NCc1cccc(Cl)c1,x,11%,x,-6%,x,-11%
CC(=O)c1cccc(NC(=S)Nc2ccn(Cc3cccc4ccccc34)n2)c1,-15%,-5%,x,u,-39%,-27%
Oc1ccc(C2CNCc3sccc32)cc1O (centres undefined),25µM*,u,x,-4%,-3%[46.1 µM],-12%
CC1(C)CC(=O)C(CC2CCCCC2=O)C(=O)C1 (centres undefined),-1%,8%,x,1%,-18%,10%
CCOc1ccc(N2CC(c3nc4ccccc4n3CCCOc3ccccc3)CC2=O)cc1 (centres undefined),x,u,x,6%,x,-12%
COc1ccc(N=Nc2ccc(O)c3ncccc23)cc1,u,1.4µM*,x,u,-13%,-26%
COc1ccc(CN2CCC(C(=O)N(C)CCc3ccc(OC)c(OC)c3)CC2)c(OC)c1,-26%,1%,17,8%,-6%[46.1 µM],3%
CCOCCc1nn2c(=O)cc(COC(=O)c3ccccc3NC(=O)c3cccs3)nc2s1,x,4%,x,-2%,x,-2%
Cc1cc(C)c(S(=O)(=O)N2CCC(N3CCN(Cc4ccccc4)C(=O)C3=O)CC2)c(C)c1,x,-3%,x,-3%,x,5%
COc1cc(/C=N/N=C(/N)c2nonc2N)cc(Br)c1OCc1cccc(C)c1,4%,u,-6,28µM*,u,u
C/C(=N\Nc1nc2c(s1)CCCC2)c1ccc(Cl)cc1,-23%,14µM*,u,-12%,-11%[46.1 µM],25µM*[quencher]
C/C(=N\OCc1nc2ccccc2c(=O)n1/N=C/c1cc(C)cc([N+](=O)[O-])c1O)c1ccccc1,14µM*,4µM*,x,-2%,u,u
CCCCC(=O)Nc1ccc(Br)cc1C(=O)O,-7%,-8%,-5,3%,-20%[46.1 µM],-9%
O=C1c2cccc3cccc(c23)C(=O)N1/N=C/c1ccc(O)cc1O,8%,-9%,u,-9%,7%,-20%
COc1cc(C(=O)OCC(=O)N(C)Cc2ccccc2)cc(OC)c1OC,-4%,-1%,-100*,-2%,-2%[46.1 µM],1%
CCC(Sc1nc(C)cc(C)n1)C(=O)NC1=NN=C(c2ccc(C)cc2)CS1 (centres undefined),-9%,32µM*,-6,u,-12%[46.1 µM],-17%
CCN1/C(=C\C=C2\C(=O)N(C)C(=S)N2C)Sc2ccccc21,-5%,2µM*,x,-14%,-18%,1%
Cc1ccc([N+](=O)[O-])cc1S(=O)(=O)NCCc1c(C)[nH]c2ccccc12,2%,u,-28,19%,-13%,u
CCOc1ccccc1NC(=O)CN(c1ccc(OC)cc1)S(=O)(=O)c1c(C)noc1C,-3%,-9%,-97*,1%,2%[46.1 µM],-24%
O=C(O)c1ccc(N=c2oc3cc(O)ccc3cc2C(=O)NCc2ccccc2)cc1,x,28µM*,x,0%,-33%,-10%
SMILES,KDM4E inh,Tau fibril ThT,PNC inhibitor,Tau fibril FP,NPSR antag,Tau fluor cs
O=C(N/N=C/c1cc([N+](=O)[O-])ccc1O)C1CC1,28µM*,-17%,x,1%,-9%,-8%
CCNc1nc(N)c(C(=O)c2ccc(Cl)s2)s1,8%,13µM*,u,8%,-27%[46.1 µM],u
c1ccc2[nH]c3cc4ncnc4cc3nc2c1,u,u,-81*,-5%,-47%,-12%
O=C1NN(c2ccc(F)cc2)C(=O)/C1=C\C=C\c1ccco1,u,13µM*,-21,u,-29%,u
O=c1cc(-c2cc(O)c(O)c(O)c2)oc2cc(O)cc(O)c12,10µM*,7.9µM*,x,5%,x,16µM*[quencher]
Cc1ccc2nc(/C(C#N)=C/c3ccc(-c4ccc(F)cc4F)o3)[nH]c2c1,x,-9%,x,-6%,x,-18%
Cc1cccc(Cn2ccc(NC(=O)c3ccc4c(c3)OCO4)n2)c1,3%,u,x,-5%,-11%,-24%
Cc1cc(C)cc(NS(=O)(=O)c2ccc3[nH]cc(C(=O)NC4CCCCC4)c(=O)c3c2)c1,x,u,x,7.9µM*,x,u
O=C(NCc1ccccc1)c1nn(-c2ccccc2)nc1CO,x,1%,x,0%,x,-2%
CN(C)c1nc(N)nc(CSc2nc3cc(Cl)ccc3o2)n1,4%,-12%,u,-1%,-10%[46.1 µM],0%
Cc1ncoc1C(=O)Nc1nccs1,-5%,u,10,2%,7%[46.1 µM],-12%
COc1ccc(-c2cc(C(F)(F)F)nc(SCCC(=O)Nc3cc(C)on3)n2)cc1,22µM*,-2%,22,-7%,u,-3%
Cc1cc(/C=C2\NC(=S)N(C)C2=O)ccc1N1CCCC1,-8%,u,x,u,u,-28%
CN(C)S(=O)(=O)c1cccc(NC(=S)N/N=C/c2cc(Br)ccc2O)c1,10µM*,u,x,u,-42%,7.9µM*[quencher]
CCCCN(CCCNC(=O)c1c(C)cc(=O)oc1C)c1ccccc1,-8%,u,-98*,-1%,-22%[46.1 µM],-19%
COc1ccc(CCNC(=O)CSc2nnc(Cn3c(=O)sc4ccccc43)n2C)cc1OC,-4%,-9%,-15,-3%,-11%[46.1 µM],-6%
Cc1cc(C)[n+]2[nH]c(N)c(N=Nc3ccccc3)c2n1,-9%,16µM*,x,4%,38%,-21%
Cc1cc(C)cc(NC(=O)c2cc3c(=O)n(Cc4ccco4)ccc3nc2C)c1,x,u,x,-4%,x,-7%
